Measured values: the supplement of paper PMC11634586
Where a name gives a salt, the structure may show the parent alone.

These compounds were tested on NCI-H1688 (assay: inhibition of cell viability relative to untreated control (fraction); higher = stronger growth inhibition, active = 0.5 or more). Details: 30 µM; 24 h.
Outline: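 NCI-H1688 small cell lung cancer cells were plated in 96-well plates at 3 × 10^3 cells/well, and 24 h later they were exposed to a natural compound library (TargetMol) at 30 µM for 24 h at 37°C with 5% CO2. Viability was measured in triplicate using Cell Counting Kit-8, read as absorbance at 450 nm. Inhibition of cell viability is given as a fraction, calculated from viability normalised to untreated cells.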

Row | Structure (SMILES) | inhibition of cell viability
1 | C[C@@H]1CCCCCCCCCCCCC(=O)C1 [Muscone] | -0.148 (inactive)
2 | N[C@@H](Cc1cc(I)c(O)c(I)c1)C(=O)O [3,5-Diiodotyrosine Dihydrate] | 0.24 (inactive)
3 | Cc1ncc(CO)c(CO)c1O [Pyridoxine] | 0.0231 (inactive)
4 | Cc1ncc(CSSCc2cnc(C)c(O)c2CO)c(CO)c1O [Pyrithioxin] | 0.0153 (inactive)
5 | C=CCc1ccc(O)c(OC)c1 [Eugenol] | -0.184 (inactive)
6 | CC[C@@H]1C(=O)OC[C@@H]1Cc1cncn1C [(+)-Pilocarpine hydrochloride] | 0.197 (inactive)
7 | O=C1c2cccc(O)c2C(=O)c2c(O)cccc21 [Antrapurol] | 0.783 (active)
8 | O=C(/C=C/c1ccc(O)c(O)c1)O[C@@H]1C[C@](O)(C(=O)O)C[C@@H](O)[C@H]1O [Chlorogenic Acid] | 0.162 (inactive)
9 | Oc1cc(O)c2c(c1)OC(c1ccc(O)c(O)c1)C(OC1(c3ccc(O)c(O)c3)Oc3cc(O)cc(O)c3C(O)C1O)C2 (configuration not stated) [Proanthocyanidins] | -0.126 (inactive)
10 | CC(C)=CCC[C@](C)(O[C@@H]1O[C@H](CO)[C@@H](O)[C@H](O)[C@H]1O)[C@H]1CC[C@]2(C)[C@@H]1[C@H](O)C[C@@H]1[C@@]3(C)CC[C@H](O)C(C)(C)[C@@H]3[C@@H](O[C@@H]3O[C@H](CO)[C@@H](O)[C@H](O)[C@H]3O[C@@H]3OC[C@@H](O)[C@H](O)[C@H]3O)C[C@]12C [Notoginsenoside R1] | -0.0107 (inactive)
11 | C=C[C@](C)(O)CC[C@@H]1[C@@]2(C)CCCC(C)(C)[C@@H]2CC[C@@]1(C)O [Sclareol] | 0.318 (inactive)
12 | O=C(O)C1=C[C@@H](O)[C@@H](O)[C@H](O)C1 [Shikimic Acid] | 0.0707 (inactive)
13 | CC1=C(/C=C/C(C)=C/C=C/C(C)=C/C=C/C=C(C)/C=C/C=C(C)/C=C/C2=C(C)CCCC2(C)C)C(C)(C)CCC1 [Beta-Carotene] | 0.426 (inactive)
14 | O=C[C@H](O)[C@@H](O)[C@H](O)CO (racemic) [DL-Xylose] | -0.162 (inactive)
15 | O=C1/C(=C2\Nc3ccccc3C2=O)Nc2ccccc21 [Indigo] | -0.275 (inactive)
16 | C[n+]1cccc(C(=O)[O-])c1 [Trigonelline hydrochloride] | -0.14 (inactive)
17 | C[C@@H]1CC[C@@]2(OC1)O[C@H]1C[C@H]3[C@@H]4CC=C5C[C@@H](O)CC[C@]5(C)[C@H]4CC[C@]3(C)[C@H]1[C@@H]2C [Diosgenin] | -0.279 (inactive)
18 | O=C(O)[C@H]1O[C@@H](Oc2cc3oc(-c4ccccc4)cc(=O)c3c(O)c2O)[C@H](O)[C@@H](O)[C@@H]1O [Baicalin] | -0.127 (inactive)
19 | COc1cc([C@@H]2c3cc4c(cc3[C@@H](O[C@@H]3O[C@@H]5CO[C@@H](C)O[C@H]5[C@H](O)[C@H]3O)[C@H]3COC(=O)[C@H]23)OCO4)cc(OC)c1O [Etoposide] | 0.664 (active)
20 | C[C@]12C[C@H](O)[C@H]3[C@@H](CCC4=CC(=O)CC[C@@]43C)[C@@H]1CC[C@@H]2C(=O)CO [Corticosterone] | 0.0335 (inactive)
21 | c1coc(CNc2ncnc3[nH]cnc23)c1 [Kinetin] | 0.00365 (inactive)
22 | OC[C@H]1O[C@@H](O[C@@H]2[C@@H](CO)OC(O)(CO)[C@H]2O)[C@H](O)[C@@H](O)[C@H]1O (mixture of isomers) [Lactulose] | 0.135 (inactive)
23 | CC1(C)CC[C@]2(C(=O)O)[C@H](O)C[C@]3(C)C(=CC[C@@H]4[C@@]5(C)CC[C@H](O)C(C)(C)[C@@H]5CC[C@]43C)[C@H]2C1 [Echinocystic acid] | 0.139 (inactive)
24 | CCCCCCCCCCCCCCCCCCCCCCCCCCCCCCO | 0.22 (inactive)
25 | Cn1c(=O)c2c(ncn2C)n(C)c1=O [Caffeine] | 0.0548 (inactive)
26 | C=C[C@@]1(C)CC(=O)[C@]2(O)[C@@]3(C)[C@@H](O)CCC(C)(C)[C@@H]3[C@H](O)[C@H](OC(C)=O)[C@@]2(C)O1 [Forskolin] | 0.166 (inactive)
27 | N[C@@H](Cc1ccc(O)c(O)c1)C(=O)O [Levodopa] | 0.167 (inactive)
